Measurements as given in PubChem BioAssay (NCATS).
Results filed as inconclusive are left out. The source made the active and inactive calls. Calls follow the shape of the dose curve; as a rule, active = well fitted curve in either direction with a large enough effect (not every such curve was filed as active); inconclusive = small, poorly fitted or top-dose-only effect, or another doubt; inactive = flat fitted curve, though single readings scatter.

assay: NFAT Signaling Pathway (AID 444); conditions: Jurkat NFAT-bla M1, carbachol, beta-lactamase ratio, 5 h; at 17.2 µM (top of the series) unless noted
Source text: NCGC Assay Overview: The nuclear factor of activated T cells (NFAT) family of transcription factors has been found primarily in most immune system cells and some other non-immune cells. NFAT plays the immunomodulatory role, primarily in T-cell activation and differentiation. NFAT target genes are also involved in the regulation of apoptosis and differentiation in non-immune cell types. The NFAT sequence was engineered to the upstream of the ?-lactamase reporter gene and transfected into Jurkat cells with co-transfection of muscarinic receptor1 [provided by Invitrogen Corp]. When an extracellular stimulus, such as carbachol, binds to the GPCR M1 receptor, it stimulates a signaling cascade that activates NFAT response element and ?-lactamase expression by phosphorylating the NFAT binding protein. This cell based ?-lactamase reporter gene assay can accurately monitor any changes occurring along the NFAT pathway, and can be used for screening small molecule inhibitor or activator upon activation by carbachol EC50 concentration. A small molecular library were screened in a titration series resulting in AC50s (can be either IC50s or EC50s).
NCGC Assay Protocol Summary: The cells were prepared in RPMI 1640 medium containing 0.1% dialyzed FBS and 25 mM HEPES at 1.6 x 10^6cell/ml. The assay was performed in 1536-well plate format as follows: 5 ul of cell preparation 23 nl of compounds 1ul of carbachol (final concentration 1 uM) Briefly centrifuge the plates and incubate at 37 °C for 5 hours 1 ul of CCF4 dye mixture Incubate the plates at RT for 1 hour Read the plate in EnVision plate reader (Ex= 405nm, and Em1=460nm and Em2=530nm). The %Activity was determined from the ratio of 460nm/530nm. Data normalization and AC50 calculations were accomplished using GeneData software.
% is scaled to controls: 0 for no effect and ±100 for the full control effect.

Row | Compound | activity change, negative = inhibition
1 | CCC[C@@H]1O[C@@H]2C[C@@H]3[C@H]4CCC5=CC(=O)C=C[C@@]5(C)[C@H]4[C@H](O)C[C@@]3(C)[C@@]2(C(=O)CO)O1 | -1.55% (inactive)
2 | CC(=O)N(C[C@@H](C)C(=O)O)c1c(I)cc(I)c(N)c1I | -3.37% (inactive)
3 | O=C(N[C@@H](CO)[C@@H](O)c1ccc([N+](=O)[O-])cc1)C(Cl)Cl | -12.6% (inactive)
4 | CC(=O)C[C@H](c1ccc([N+](=O)[O-])cc1)c1c(O)c2ccccc2oc1=O | -1.36% (inactive)
5 | C#C[C@]1(O)CC[C@@H]2[C@H]3CCc4cc(OC)ccc4[C@@H]3CC[C@@]21C | -23.4% (inactive)
6 | C[C@H](N)CCCC(C)(C)O | -3.85% (inactive)
7 | CO/N=C(\C(=O)N[C@@H]1C(=O)N2C(C(=O)O)=C(COC(N)=O)CS[C@@H]12)c1ccco1 | 6.11% (inactive)
8 | CN(C)CCn1nnnc1SCC1=C(C(=O)O)N2C(=O)[C@@H](NC(=O)Cc3csc(N)n3)[C@@H]2SC1 | -2.63% (inactive)
9 | O=C1OCCN1/N=C\c1ccc([N+](=O)[O-])o1 | -2.86% (inactive)
10 | CCOC(=O)C1=C(C)NC(C)=C(C(=O)OC)[C@@H]1c1cccc([N+](=O)[O-])c1 | -23.9% (inactive)
11 | CCN1CCC[C@@H](OC(=O)C(c2ccccc2)c2ccccc2)C1 | -80.8% (active)
12 | CC(=O)Nc1cc2ccccc2oc1=O | -6.5% (inactive)
13 | COCC(=O)Nc1c(I)c(C(=O)NC[C@@H](O)CO)c(I)c(C(=O)N(C)C[C@@H](O)CO)c1I | 3.09% (inactive)
14 | CC(=O)N[C@@H](CC(=O)O)C(=O)O | -10.7% (inactive)
15 | CS(=O)(=O)c1ccc([C@H](O)[C@H](CF)NC(=O)C(Cl)Cl)cc1 | 1.9% (inactive)
16 | CC1(C)S[C@@H]2[C@H](NC(=O)[C@@H](N)c3ccc(O)cc3)C(=O)N2[C@H]1C(=O)O | -4.29% (inactive)
17 | C[C@H](C(=O)O)c1cccc(Oc2ccccc2)c1 | 4.26% (inactive)
18 | C[C@H](CCC(=O)O)[C@H]1CC[C@@H]2[C@@H]3[C@@H](O)C[C@H]4C[C@@H](O)CC[C@@]4(C)[C@H]3CC[C@@]21C | 14.2% (inactive)
19 | Cc1onc(-c2ccccc2Cl)c1C(=O)N[C@H]1C(=O)N2[C@H]1SC(C)(C)[C@H]2C(=O)O | -2.89% (inactive)
20 | CC(=O)S[C@H]1CC2=CC(=O)CC[C@@]2(C)[C@H]2CC[C@@]3(C)[C@H](CC[C@]34CCC(=O)O4)[C@@H]12 | -8.69% (inactive)

Row | Compound | activity change, negative = inhibition
21 | C[N+]1(C)C[C@@H](O)C[C@@H]1C(=O)[O-] | -11.1% (inactive)
22 | CC[C@H](C)C(=O)O[C@@H]1C[C@H](C)C=C2C=C[C@H](C)[C@@H](CC[C@H]3C[C@@H](O)CC(=O)O3)[C@H]21 | 11.4% (inactive)
23 | CC1=C(C(=O)O)N2C(=O)[C@@H](NC(=O)[C@@H](N)c3ccc(O)cc3)[C@@H]2SC1 | -8.2% (inactive)
24 | Cc1c(C)c2c(c(C)c1O)CC[C@@](C)(C(=O)O)O2 | 9.85% (inactive)
25 | C=C1C[C@@]23C[C@]1(O)CC[C@@H]2[C@]12C=C[C@@H](O)[C@](C)(C(=O)O1)[C@H]2[C@H]3C(=O)O | -11.2% (inactive)
26 | C#C[C@@]1(O)CC[C@@H]2[C@@H]3CCC4=CC(=O)CC[C@@H]4[C@H]3CC[C@]21C | -7.42% (inactive)
27 | Cc1c(O)c(=O)n(-c2ccccc2)n1C | -1.71% (inactive)
28 | CC(=O)[C@@H]1CC[C@@H]2[C@@H]3C[C@H](C)C4=CC(=O)CC[C@@]4(C)[C@H]3[C@H](O)C[C@]21C | -5.99% (inactive)
29 | C=C1CC23C[C@H]4[C@@H]5[C@@]6(C)C[C@H](OC(=O)c7ccccc7)[C@@H](OC(C)=O)[C@]57[C@@H]2[C@@H](OC(C)=O)[C@H]1[C@@H](O)[C@H]3[C@H]7N4C6 | -10.3% (inactive)
30 | CN(C)c1ccc(-c2nccc(NCc3ccccc3)n2)cc1 | -14.3% [at 7.69 µM] (inactive)
31 | C[C@@]12C=CC(=O)C=C1CC[C@H]1[C@H]3CC[C@](O)(C(=O)CO)[C@]3(C)CC(=O)[C@@H]12 | -19.6% (inactive)
32 | CC(C)CC(=O)N[C@H](C(=O)N[C@H](C(=O)N[C@@H](CC(C)C)[C@H](O)CC(=O)N[C@@H](C)C(=O)N[C@@H](CC(C)C)[C@H](O)CC(=O)O)C(C)C)C(C)C | -1.98% (inactive)
33 | CC(=O)OCC(=O)[C@@]1(OC(C)=O)[C@H](C)C[C@H]2[C@@H]3C[C@H](F)C4=CC(=O)C=C[C@@]4(C)[C@]3(F)[C@H](O)C[C@@]21C | 4% (inactive)
34 | C[N+](C)(CCCOc1ccccc1)c1ccccc1 | -17.9% (inactive)
35 | COc1cc2nc(N3CCN(C(=O)[C@@H]4CCCO4)CC3)nc(N)c2cc1OC | 12.6% (inactive)
36 | CCCCC[C@H](O)/C=C\[C@@H]1[C@H](O)CC(=O)[C@@H]1CCCCCCC(=O)O | -1.09% (inactive)
37 | CN(C)CCCO[C@H]1[C@@H]2OC(C)(C)O[C@@H]2O[C@@H]1[C@H](O)CO | -2.11% (inactive)
38 | CC[C@](C)(CN(C)C)OC(=O)c1ccccc1 | -26.6% (inactive)
39 | CC(=O)O[C@H]1C[C@@]2(C)[C@H](C[C@@H](O)[C@H]3[C@@]4(C)CC[C@@H](O)[C@@H](C)[C@H]4CC[C@@]32C)C1=C(CCC=C(C)C)C(=O)O | -11.2% (inactive)
40 | C[C@@H]1Cc2ccccc2N1NC(=O)c1ccc(Cl)c(S(N)=O)c1 (stereo not given in full) | 6.1% (inactive)
